# Only some compounds are listed: those with a hit (about 3% of all), similar ones and a draw of the others.
# KCNH2 3.1 block – KCNH2 3.1 (human) potassium channel inhibition; 0.95% of 340,000 active; U2OS KCNH2 3.1, thallium flux FluxOr; hits give low values; activity change, % (tested at about 1.8 µM);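 active = maximum activity change below -70%; inconclusive = maximum activity change from -70% to -50%; inactive = maximum activity change above -50%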;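 note: thallium influx rate constant from kinetic fluorescence after stimulation buffer; % is set by controls: 0 for no effect and ±100 for the full control effect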
#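 FluxOr-based Tl+ influx in U2OS cells transduced with KCNH2 3.1 virus; rate constants normalized to DMSO controls.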
# LDHA block – LDHA (human) enzyme inhibition. P00338. purified LDHA, NADH/diaphorase-resazurin fluorescence; hits give low values. activity change, % (values are at about 110 or 230 µM). 0.15% of 480,000 active. AID 1347041; in the data active = activity change below about -30%; inconclusive = mostly about -25% to -30%;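 note: plate controls were DMSO wells for no effect and wells without enzyme for full effect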
#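 LDH5 2 nM; NADH 0.06 mM, pyruvate 0.2 mM; 200 mM Tris pH 7.4, EDTA, Tween-20; 5 min RT. Detection: diaphorase 0.133 mg/mL + resazurin 37 µM, fluorescence ex540/em590 at 0 and 20 min; normalized to enzyme-free and DMSO wells.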
# 12-LOX inh – ALOX12 (human) lipoxygenase inhibition. AID 1671190. Potency, µM (series often up to 108 µM), for inactives: at the top dose activity change, negative = inhibition, most hits filed as inhibitors. 1.1% of 580,000 active. P18054. purified 12hLO, xylenol orange hydroperoxide absorbance; active = well fitted inhibition curve with a large enough effect; inconclusive = small, poorly fitted or top-dose-only effect, or another doubt; inactive = no such curve, though single readings can be large or run the other way; note: potency is the fitted concentration of half-maximal effect; % is set by controls: 0 for no effect and ±100 for the full control effect
#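 Purified human 12hLO at 150 nM in 25 mM Hepes, 0.01% Triton X-100, pH 7.0, preincubated 15 min at room temperature with compound. Reaction started with 40 uM arachidonic acid, 30 min at room temperature. Hydroperoxide measured by Fe-xylenol orange, 573/405 nm absorbance ratio.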
# hERG WT inh – inhibitors of human wildtype KCNH2 potassium channel. Q12809. U2OS, BacMam KCNH2, thallium flux FluxOr; hits give low values. activity change, % at 1.84 µM. 0.37% of 340,000 active;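 active = maximum activity change below -70%; inconclusive = maximum activity change between -70% and -50%; inactive = maximum activity change above -50%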; note: % is set by controls: 0 for no effect and ±100 for the full control effect
#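 U2OS cells transduced with wild-type KCNH2 virus are loaded with FluxOr dye for 45 min, and thallium flux is measured in kinetic reads before and after stimulation buffer. Rate constants are normalized to DMSO controls.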
# ClpP mod – qHTS Assay for Activators of ClpP. ATP-dependent Clp protease proteolytic subunit (Bacillus subtilis (strain 168)), P80244. purified B. subtilis ClpP, FRET peptide cleavage, 20 min. Potency, µM (highest dose often 57.5 µM), without a hit: top-dose activity change, negative = active. 1.9% of 340,000 active; active = well fitted falling curve with a large enough effect; inconclusive = small, poorly fitted or top-dose-only effect; inactive = no such curve, though single readings can be large or run the other way; note: potency is the fitted concentration of half-maximal effect; the source files actives as falling curves though it sought activators and does not explain the sign; nearly all actives have a fitted effect of over 65% in size
# Target sequence (P80244 whole entry, looked up): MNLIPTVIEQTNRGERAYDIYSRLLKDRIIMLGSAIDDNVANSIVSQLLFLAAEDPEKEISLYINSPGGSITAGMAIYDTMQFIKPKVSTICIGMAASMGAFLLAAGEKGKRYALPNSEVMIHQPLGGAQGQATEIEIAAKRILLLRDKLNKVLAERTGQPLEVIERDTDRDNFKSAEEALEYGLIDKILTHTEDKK
#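 ClpP 10 microg/mL final, pH 8 Tris/KCl buffer with BSA, glycerol, Tween-20; compound pinned in; FRET-FV substrate; RT 20 min; Ex320/Em430; ΔFRET vs ADEP 5.8 microM, DMSO, no enzyme.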
# Chronic BCR inh – chronic active BCR signaling inhibition. AID 493014. ABC-DLBCL IkBa-CBG/CBR reporter, luminescence ratio, 4 h. 0.05% of 340,000 active. Potency, µM (titrated, usually from 46.1 µM), without a hit: top-dose activity change, negative = inhibition, most hits filed as inhibitors; active = well fitted inhibition curve with a large enough effect in the signal ratio, with a control signal flat, not every such curve was filed as active; inconclusive = small, poorly fitted or top-dose-only effect, or effect the other way, or a change in a side signal; the % refers to the signal ratio;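 note: potency is the fitted concentration of half-maximal effect; plate controls were basal doxycycline-induced cells for no effect and cells given 10 µM MG132 for full effect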
#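 Concentration-response series (up to 46 uM) were applied to TMD8 dual-reporter cells for 4 h at 37C with doxycycline. Green/red ratio, after filter-overlap correction, defined %Activity; red signal alone was normalised to basal cells and zero luminescence.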
# * hit, by the source's call; ? = inconclusive; · = not tested or not shown.
SMILES,KCNH2 3.1 block,LDHA block,12-LOX inh,hERG WT inh,ClpP mod,Chronic BCR inh
O=C(NCc1ccc2c(c1)OCO2)c1ccccc1,13,1,-17%,13,·,-4%
CC(C)Cn1cc(NC(=O)Nc2cccc(C(F)(F)F)c2)c2ccccc2c1=O,·,7,7.1µM*,·,-10%,·
COc1ccc(C2(C)NC(=O)N(CC(=O)Nc3ccc(-c4nc5ccc(C)cc5s4)cc3)C2=O)cc1 (centres undefined),-2,-1,?,-13,·,?
COc1cc(C(C)=O)ccc1OS(=O)(=O)c1ccc2c(c1)CCC2,·,7,?,·,·,·
Cc1cc(-c2ccc(C)c(S(=O)(=O)N3CCN(c4ccc([N+](=O)[O-])cc4)CC3)c2)on1,-96*,-7,-5%,-29,·,3%
Cc1ccccc1C(=O)c1cccn1CC(=O)N1CCCCCC1,-100*,-4,-21%,5,1%,10%
Cc1cccc(OCC(=O)NC(=S)NNC(=O)c2ccncc2)c1,-8,-6,5µM*,-6,-3%,?
COc1cc(-c2nc(-c3ccccc3)c(-c3ccc(Br)cc3)[nH]2)cc(OC)c1O,·,15,20µM*,·,5%,·
O=[N+]([O-])c1cc(S(=O)(=O)Nc2ccccc2)ccc1-n1nnc2ccccc21,-183*,-2,0%,-210*,-2%,3%
CS(=O)(=O)c1ccc(Cl)c(NC(=O)CN2CCN(S(=O)(=O)/C=C/c3ccccc3)CC2)c1,-84*,-1,127%,26,0%,·

# Screening data (PubChem)
